# Source: PubChem BioAssay (EPA / NIEHS)
# Records with an inconclusive call do not appear. Calls of active or inactive are those of the source. Rule for the calls, unless noted: active = hit-call score of the fitted dose curve at least 0.9, where 1 is the maximum; inconclusive = response in the unintended direction; inactive = score below 0.9.
# What was measured:
# [1] = read-out: organic anion transporter (SLCO1B1), SLCO1B1 (gene 10599); test: CLD_SLCO1B1_24hr: CellzDirect (CLD) Gene Expression Assay for organic anion transporter (SLCO1B1) at 24 hours (AID 2283690)
# Summary of the method: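 SLCO1B1 mRNA induction read at 24 h by quantitative nuclease protection assay (chemiluminescence), analyzed against DMSO baseline. Human hepatocyte cultures from separate donors received fresh dosing solutions daily; vehicle 0.2% DMSO; cytotoxicity flagged by phase-contrast morphology.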
# [2] = read-out: alkyl and aryl transferase (GSTA2), GSTA2 (gene 2939); test: CLD_GSTA2_24hr: CellzDirect (CLD) Gene Expression Assay for alkyl and aryl transferase (GSTA2) at 24 hours (AID 2283693)
# Summary of the method: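 GSTA2 transcript levels were quantified by quantitative nuclease protection assay in primary human hepatocytes 24 h after daily dosing with fresh solutions at multiple concentrations; 0.2% DMSO vehicle as baseline, cytotoxicity flagged morphologically.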
# [3] = read-out: ABC Transporter (ABCB1), ABCB1 (gene 5243); test: CLD_ABCB1_48hr: CellzDirect (CLD) Gene Expression Assay for ABC Transporter (ABCB1) at 48 hours (AID 2283695);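 for AC50: potency for induction meaning increase of mRNA over DMSO vehicle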
# Summary of the method: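 ABCB1 mRNA was measured by quantitative nuclease protection assay (chemiluminescence) 48 h after dosing. Human hepatocyte cultures from two separate donors received fresh dosing solutions daily for two days, with 0.2% DMSO as vehicle. Positive-direction fit against DMSO.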
# [4] = read-out: ABC Transporter (ABCB11), ABCB11 (gene 8647); test: CLD_ABCB11_48hr: CellzDirect (CLD) Gene Expression Assay for ABC Transporter (ABCB11) at 48 hours (AID 2283697)
# Summary of the method: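 Induction of ABCB11 mRNA relative to 0.2% DMSO, measured at 48 h by qNPA chemiluminescence. Cultured human hepatocytes (two donors) received fresh dosing solutions at several concentrations on two consecutive days.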
# [5] = read-out: Cytochrome P450 3A4 (Homo sapiens) (UniProt P08684); test: CLD_CYP3A4_48hr: CellzDirect (CLD) Gene Expression Assay for xenobiotic metabolism (CYP3A4) at 48 hours (AID 2283698)
# Summary of the method: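 CYP3A4 induction read by qNPA chemiluminescence after 48 h, with fresh dosing solutions on consecutive days, in cultured human hepatocytes (two donors). Vehicle 0.2% DMSO as baseline; microscopy-based cytotoxicity annotated yes/no alongside data.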
# [6] = read-out: Cytochrome P450 2C19 (Homo sapiens) (UniProt P33261); test: CLD_CYP2C19_48hr: CellzDirect (CLD) Gene Expression Assay for xenobiotic metabolism (CYP2C19) at 48 hours (AID 2283700);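 note: fitted upward so actives raise CYP2C19 mRNA above the 0.2% DMSO vehicle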
# Summary of the method: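 CYP2C19 mRNA induction read by chemiluminescent quantitative nuclease protection assay after 48 h, with fresh compound added daily for two days to cultured human liver hepatocytes. Activity fitted upward against 0.2% DMSO vehicle.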
# [7] = read-out: Cytochrome P450 2C9 (Homo sapiens) (UniProt P11712); test: CLD_CYP2C9_48hr: CellzDirect (CLD) Gene Expression Assay for xenobiotic metabolism (CYP2C9) at 48 hours (AID 2283701; active = hit-call score of the fitted dose curve at least 0.9, where 1 is the maximum; inactive = score below 0.9)
# Summary of the method: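 mRNA level measured by quantitative nuclease protection (S1 digestion, chemiluminescent detection) in lysates of human primary hepatocytes exposed 48 h with daily re-dosing. Induction fitted positively versus 0.2% DMSO; morphology-based cytotoxicity flagged yes/no.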
# [8] = read-out: Cytochrome P450 2C9 (Homo sapiens) (UniProt P11712); test: CLD_CYP2C9_24hr: CellzDirect (CLD) Gene Expression Assay for xenobiotic metabolism (CYP2C9) at 24 hours (AID 2283688)
# Summary of the method: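 Induction of CYP2C9 mRNA was quantified by quantitative nuclease protection assay (chemiluminescence), gain of signal versus 0.2% DMSO vehicle, 24 h after dosing. Human primary hepatocytes (two donors) received fresh chemical daily at multiple concentrations; morphology-based cytotoxicity flagged yes/no.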
# [9] = read-out: glucuronosyltransferase (UGT1A1), UGT1A1 (gene 54658); test: CLD_UGT1A1_24hr: CellzDirect (CLD) Gene Expression Assay for glucuronosyltransferase (UGT1A1) at 24 hours (AID 2283696)
# Summary of the method: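 UGT1A1 transcript induction was measured by quantitative nuclease protection assay (chemiluminescence) in human hepatocyte cultures 24 h after daily fresh dosing, with 0.2% DMSO as vehicle and baseline.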
# [10] = read-out: Cytochrome P450 2B6 (Homo sapiens) (UniProt P20813); test: CLD_CYP2B6_48hr: CellzDirect (CLD) Gene Expression Assay for xenobiotic metabolism (CYP2B6) at 48 hours (AID 2283699);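 note: actives raise transcript level above DMSO so potency reflects induction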
# Summary of the method: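 CYP2B6 transcript induction, read by quantitative nuclease protection (S1 digestion, chemiluminescent detection) 48 h after dosing, is fitted upward against 0.2% DMSO. Cultured human liver primary cells, two donor preparations, received fresh chemical daily over multiple concentrations.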
# Cytochrome P450 2C19 (Homo sapiens), sequence (P33261 whole entry, looked up): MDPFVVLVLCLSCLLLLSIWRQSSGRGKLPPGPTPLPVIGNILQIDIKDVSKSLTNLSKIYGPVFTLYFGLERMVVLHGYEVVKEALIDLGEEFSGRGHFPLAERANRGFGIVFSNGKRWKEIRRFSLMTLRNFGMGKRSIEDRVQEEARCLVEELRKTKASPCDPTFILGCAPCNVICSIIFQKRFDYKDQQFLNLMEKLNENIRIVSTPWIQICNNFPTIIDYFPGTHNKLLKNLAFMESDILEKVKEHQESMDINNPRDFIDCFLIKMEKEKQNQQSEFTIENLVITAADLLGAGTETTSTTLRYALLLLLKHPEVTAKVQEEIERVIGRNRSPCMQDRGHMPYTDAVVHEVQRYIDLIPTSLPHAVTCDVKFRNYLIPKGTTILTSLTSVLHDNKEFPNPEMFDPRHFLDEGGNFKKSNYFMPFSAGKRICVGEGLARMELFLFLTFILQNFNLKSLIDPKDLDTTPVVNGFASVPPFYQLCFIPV
# Cytochrome P450 3A4 (Homo sapiens), sequence (P08684 whole entry, looked up): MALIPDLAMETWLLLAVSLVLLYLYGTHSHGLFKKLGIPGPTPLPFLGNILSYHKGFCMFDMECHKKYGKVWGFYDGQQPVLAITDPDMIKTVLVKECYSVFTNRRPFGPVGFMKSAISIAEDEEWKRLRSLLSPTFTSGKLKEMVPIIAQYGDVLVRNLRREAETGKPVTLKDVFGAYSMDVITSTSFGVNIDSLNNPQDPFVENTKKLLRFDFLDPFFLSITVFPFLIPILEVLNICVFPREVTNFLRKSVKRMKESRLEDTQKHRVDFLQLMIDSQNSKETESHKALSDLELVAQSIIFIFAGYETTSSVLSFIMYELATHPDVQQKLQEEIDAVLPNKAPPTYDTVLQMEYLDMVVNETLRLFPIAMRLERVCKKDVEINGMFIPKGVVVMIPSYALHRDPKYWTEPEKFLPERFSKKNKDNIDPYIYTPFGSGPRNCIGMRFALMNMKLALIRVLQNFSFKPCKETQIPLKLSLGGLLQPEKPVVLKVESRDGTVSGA
compound,measurement,setting,value
COP(=O)(OC)OC=C(Cl)Cl,outcome,[1],inactive
same,outcome,[2],inactive
same,outcome,[3],inactive
same,outcome,[4],inactive
same,outcome,[5],inactive
same,outcome,[6],inactive
same,outcome,[7],inactive
CNC(=O)CSP(=S)(OC)OC,outcome,[2],inactive
same,outcome,[3],inactive
same,outcome,[6],inactive
O=C1c2ccccc2C(=O)N1SC(Cl)(Cl)Cl,outcome,[1],inactive
same,outcome,[2],inactive
same,outcome,[3],inactive
same,outcome,[4],inactive
same,outcome,[6],inactive
Oc1cc(Cl)ccc1Oc1ccc(Cl)cc1Cl,outcome,[1],inactive
same,outcome,[2],inactive
same,outcome,[3],inactive
same,outcome,[4],inactive
same,outcome,[5],inactive
same,outcome,[6],inactive
N#Cc1c(Cl)c(Cl)c(Cl)c(C#N)c1Cl,outcome,[2],inactive
same,outcome,[4],inactive
same,AC50,[5],0.000914 µM (active)
same,outcome,[6],inactive
CCC(C)(C)C(=O)OC1=C(c2ccc(Cl)cc2Cl)C(=O)OC12CCCCC2,outcome,[8],inactive
same,outcome,[3],inactive
same,AC50,[5],34.8 µM (active)
same,outcome,[7],inactive
O=C(O)C(F)(F)C(F)(F)C(F)(F)C(F)(F)C(F)(F)C(F)(F)C(F)(F)F,outcome,[1],inactive
same,outcome,[3],inactive
same,outcome,[9],inactive
same,AC50,[5],3.97 µM (active)
same,outcome,[10],inactive
same,outcome,[6],inactive
Cc1[nH]c(=O)n(C(C)(C)C)c(=O)c1Cl,outcome,[8],inactive
same,outcome,[3],inactive
same,outcome,[5],inactive
same,outcome,[6],inactive
same,outcome,[7],inactive
CC(C)N(C(=O)COc1nnc(C(F)(F)F)s1)c1ccc(F)cc1,outcome,[2],inactive
same,outcome,[3],inactive
same,AC50,[5],5.1 µM (active)
CC[C@H](C)[C@H]1O[C@]2(C=C[C@@H]1C)C[C@@H]1C[C@@H](C/C=C(\C)[C@@H](O[C@H]3C[C@H](OC)[C@@H](O[C@H]4C[C@H](OC)[C@@H](O)[C@H](C)O4)[C@H](C)O3)[C@@H](C)/C=C/C=C3\CO[C@@H]4[C@H](O)C(C)=C[C@@H](C(=O)O1)[C@]34O)O2 (tested in a mixture with another compound),outcome,[1],inactive
same,outcome,[2],inactive
same,AC50,[3],1.01 µM (active)
same,AC50,[4],0.206 µM (active)
same,outcome,[6],inactive
CC1(C)C(C=C(Cl)Cl)C1C(=O)OC(C#N)c1ccc(F)c(Oc2ccccc2)c1 (stereo not given),outcome,[8],inactive
same,AC50,[5],6.91 µM (active)
same,outcome,[6],inactive
same,outcome,[7],inactive
CCN(CC)C(=O)SCc1ccc(Cl)cc1,outcome,[1],inactive
same,outcome,[2],inactive
same,outcome,[3],inactive
same,AC50,[5],20 µM (active)
same,outcome,[6],inactive
Cc1cc(C)nc(NC(=O)NS(=O)(=O)c2ccccc2C(=O)OC2COC2)n1,outcome,[1],inactive
same,outcome,[2],inactive
same,outcome,[3],inactive
same,outcome,[9],inactive
same,outcome,[4],inactive
same,outcome,[6],inactive
same,outcome,[7],inactive
CCc1ccc(C(=O)NN(C(=O)c2cc(C)cc(C)c2)C(C)(C)C)cc1,outcome,[1],inactive
same,outcome,[3],inactive
same,outcome,[4],inactive
same,AC50,[5],2.15 µM (active)
same,outcome,[7],inactive
CCC(C)Nc1c([N+](=O)[O-])cc(C(C)(C)C)cc1[N+](=O)[O-] (stereo not given),outcome,[2],inactive
same,outcome,[3],inactive
same,AC50,[5],2.7 µM (active)
same,outcome,[6],inactive
N#CN,outcome,[1],inactive
same,outcome,[2],inactive
same,outcome,[3],inactive
same,outcome,[6],inactive
same,outcome,[7],inactive
ClC1C(Cl)C(Cl)C(Cl)C(Cl)C1Cl (stereo not given),outcome,[8],inactive
same,outcome,[3],inactive
same,outcome,[7],inactive
CNC(=O)Oc1ccccc1OC(C)C,outcome,[3],inactive
same,AC50,[5],3.99 µM (active)
same,outcome,[6],inactive
same,outcome,[7],inactive
CCCN(CCOc1c(Cl)cc(Cl)cc1Cl)C(=O)n1ccnc1,AC50,[3],20 µM (active)
same,AC50,[5],0.432 µM (active)
O=C(Nc1ccccc1)Nc1cnns1,outcome,[1],inactive
same,outcome,[4],inactive
same,outcome,[5],inactive
same,outcome,[6],inactive
O=[N+]([O-])/N=C1\NCCN1Cc1ccc(Cl)nc1,outcome,[2],inactive
same,outcome,[3],inactive
same,outcome,[5],inactive
COP(=S)(OC)Oc1ccc(SC)c(C)c1,outcome,[5],inactive
